Rows were chosen to be rich in hits. Some 15% of all compounds tested hit in one or more screens of this group.
RORg inh: inhibitors of mouse ROR gamma transcriptional activity. P51450. Drosophila S2 Gal4-RORgamma UAS-luciferase reporter, 20 h. Potency, µM (series often up to 53.6 µM), for the others: at the highest dose activity change, negative = inhibition, hits mostly inhibitors. actives 5.4% (n = 310,000); note: nearly all actives have a fitted effect of over 60% in size
Target sequence (P51450 whole entry, looked up, the tested form may be a part): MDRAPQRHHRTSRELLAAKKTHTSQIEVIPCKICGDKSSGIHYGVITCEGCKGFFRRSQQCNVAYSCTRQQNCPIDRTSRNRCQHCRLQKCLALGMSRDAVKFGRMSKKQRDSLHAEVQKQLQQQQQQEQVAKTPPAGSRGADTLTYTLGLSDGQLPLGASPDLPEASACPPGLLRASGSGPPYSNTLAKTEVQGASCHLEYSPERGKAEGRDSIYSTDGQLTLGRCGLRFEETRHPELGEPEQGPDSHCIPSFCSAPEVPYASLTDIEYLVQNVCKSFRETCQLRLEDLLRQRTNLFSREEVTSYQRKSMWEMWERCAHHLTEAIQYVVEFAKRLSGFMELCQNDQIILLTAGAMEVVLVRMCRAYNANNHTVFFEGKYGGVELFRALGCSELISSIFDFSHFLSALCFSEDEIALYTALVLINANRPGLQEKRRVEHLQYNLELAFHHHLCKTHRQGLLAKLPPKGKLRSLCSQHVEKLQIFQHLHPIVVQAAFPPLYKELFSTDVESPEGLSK
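Stably transfected Drosophila Schneider cells are the test system, with ROR gamma fused to Gal4 and luciferase under UAS control; luminescence is read after 20 hr of 700 uM copper sulfate induction at ambient temperature.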
DT40 TDP1 CPT: growth inhibition of DT40 Tdp1-/-;hTDP1 cells with camptothecin (screen for TDP1 inhibitors); chicken DT40 Tdp1-/-;hTDP1 cells + 20 nM CPT, ATP luminescence, 48 h; Potency, µM (highest dose often 46.2 µM), for the others: at the highest dose activity change, negative = growth inhibition, most hits filed as inhibitors; actives 12% (n = 420,000); AID 686979; note: nearly all actives have a fitted effect of over 55% in size
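Chicken DT40 Tdp1-/- cells stably complemented with human TDP1 were seeded at 400 cells/well in medium containing 20 nM camptothecin, exposed to pin-transferred compounds, and grown at 37 °C for at least 48 hr. Viability was read as ATP luminescence.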
TDP1 cell noCPT: qHTS for Inhibitors of human tyrosyl-DNA phosphodiesterase 1 (TDP1): qHTS in cells in absence of CPT | DT40 Tdp1-/- hTDP1 cells, no CPT, ATP luminescence, 48 h | Potency, µM (highest dose often 46.2 µM), for the others: at the top dose activity change, negative = growth inhibition, hits mostly inhibitors | actives 15% (n = 420,000) | AID 686978, 2013; note: nearly all actives have a fitted effect of over 55% in size
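Chicken DT40 Tdp1-/- cells stably complemented with human TDP1 were seeded at 400 cells/well with DMSO in place of 20 nM camptothecin. After compound pinning, cells grew at least 48 hr at 37 °C; viability read by CellTiter-Glo luminescence.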
VP16 counter: counter-screen for ROR gamma inhibitors: Gal4-VP16 reporter; Drosophila S2 Gal4-VP16 UAS-luciferase, luminescence, 20 h; actives 3.5% (n = 310,000); Potency, µM (doses to about 53.6 µM), inactives show at the top dose activity, negative = inhibition, most hits filed as inhibitors; AID 2546;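 note: Gal4-VP16 expression switched on by copper sulfate through the metallothionein promoter; nearly all actives have a fitted effect of over 50% in size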
ELG1 repair inh: inhibitors of ELG1-dependent DNA repair in HEK293T cells. HEK293T ELG1-luciferase reporter, luminescence, 16 h; DNA damage induced by 5-fluorouridine. Potency, µM (doses to about 46.1 µM), for the others: top-dose activity change, negative = inhibition, usual class: inhibitors. actives 2.3% (n = 330,000). AID 504467; note: nearly all actives have a fitted effect of over 55% in size
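HEK293T cells expressing luciferase-tagged ELG1 (2,000/well) received 5-Fluorouridine plus compound or DMSO for 16 hr at 37 °C. Luciferase was read by ONE-Glo luminescence after 30 min at room temperature.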
ALOX12 inh: blocks human arachidonate 12S-lipoxygenase; P18054; purified 12hLO, xylenol orange hydroperoxide absorbance; Potency, µM (series often up to 108 µM), inactives show top-dose activity change, negative = inhibition, most hits filed as inhibitors; actives 1.1% (n = 580,000); AID 1671190
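Purified human 12hLO at 150 nM in 25 mM Hepes, 0.01% Triton X-100, pH 7.0, preincubated 15 min at room temperature with compound. Reaction started with 40 uM arachidonic acid, 30 min at room temperature. Hydroperoxide measured by Fe-xylenol orange, 573/405 nm absorbance ratio.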
* = called active by the depositor; i = inactive; ? = inconclusive; . = not tested or not shown; [ ] = another dose, or the depositor's remark. Calls come from the whole dose curve; as a rule, active = well fitted curve in the direction sought with a large enough effect; inconclusive = small, poorly fitted or top-dose-only effect, or another doubt; inactive = no such curve, though single readings can be large; an effect the other way counts as inactive or inconclusive. % is set by controls: 0 for no effect and ±100 for the full control effect; potency is the fitted concentration of half-maximal effect.

SMILES | RORg inh | DT40 TDP1 CPT | TDP1 cell noCPT | VP16 counter | ELG1 repair inh | ALOX12 inh
FC(F)(F)c1cccc(CSc2nc(-c3ccccc3)c3ccccc3n2)c1 | . | . | . | . | . | -27%
CCOC(=O)CN1C(=O)C(O)(CC(=O)c2cc(OC)ccc2OC)c2ccccc21 (configuration not stated) | . | ? | ? | . | . | -5%
CCCCCCN1C[C@@H](n2cc(-c3ccc(F)cc3)nn2)[C@H](O)C[C@@H]1c1ccc(Cl)cc1 | . | 12µM* | 12µM* | . | . | -30%
CC(=O)c1ccc(NC(=O)CCCSc2nc(-c3ccco3)cc(C(F)(F)F)n2)cc1 | . | 23µM* | 16µM* | . | . | -21%
Cc1ccc(Cn2nc3c4cc(F)ccc4n(Cc4ccc(F)cc4)cc-3c2=O)cc1 | -6% | 7% | 9% | -2% | -7% | 33%
O=C(Nc1ccc2c(c1)OCO2)c1cc(C2CCCCN2C(=O)c2ccc3ccccc3c2)on1 (configuration not stated) | . | 18µM* | 15µM* | . | . | -24%
Cc1ccccc1/C=N/NC(=O)Cc1ccc(Cl)cc1 | 27% | 0% | -28% | 6% | -10% | -16%
Cc1cc(C)nc(Nc2n[nH]c(COc3cccc4ccccc34)n2)n1 | -17% | 2.9µM* | 3.3µM* | -2% | -4% | 17%
CC1(C(=O)Nc2ccc3c(c2)OCO3)Cc2c(-c3ccc4c(c3)OCO4)ccnc2O1 (configuration not stated) | . | 1.8µM* | 2.3µM* | . | . | -10%
CN(C)C(=O)c1ccc(Br)s1 | . | . | . | . | . | -13%
Cc1ccc(CNC(=O)O[C@H]2CC[C@@]34CCCN3C(=O)CCC[C@H]4[C@H]2Cc2ccccc2)o1 | . | . | . | . | . | -21%
COc1ccc(NC(=O)CN(c2ccc(C)cc2)S(=O)(=O)c2cccc3nonc23)cc1OC | . | -19% | 16µM* | . | . | 0%
CC1(C)CC(=O)C2=C(C1)c1c(ccc3ccccc13)NC2c1ccco1 (configuration not stated) | ? | ? | ? | -4% | -19% | ?
COc1ccc(F)cc1-c1ccc(C=O)cc1 | . | . | . | . | . | 13%[12.5 µM]
COc1ccc(CN(C)C(=O)c2ccc3oc(C)cc3c2)c2cccnc12 | . | . | . | . | . | 68%
N/C(=N\OC(=O)c1cc(Br)ccc1Cl)c1ccccn1 | -44% | -9% | -26% | ? | ? | -19%
CCOC(=O)[C@]12Cc3c(cc(OC)c(OC)c3OC)[C@H]1N(C1CCCCC1)C(=O)c1cc(OC)ccc12 | . | 9.2µM* | 9.2µM* | . | . | ?
COc1ccc(Nc2nc(Nc3ccc(OC)cc3OC)nc(N3CCOCC3)n2)c(OC)c1 | . | 15µM* | 13µM* | . | . | -18%
Cc1cc(C(=O)NCCc2ccccc2)c2cccc(C)c2n1 | . | . | . | . | . | -15%
Nc1nc(NCc2ccccc2)sc1C(=O)c1ccc(F)cc1 | . | . | . | . | . | 4%
Cc1nnc(SCC(=O)Nc2cccc(S(=O)(=O)N3CCCC3)c2)n1C1CC1 | . | -14% | 29µM* | . | . | -6%
CNc1ncnc2ccc(-c3ccccc3C)cc12 | 42% | 13µM* | 23µM* | ? | . | ?
CCOC(=O)c1[nH]c(C)c(C(=O)OCc2ccccc2F)c1C | -12% | 6.5µM* | 9.2µM* | -9% | ? | -10%
O=C(Nc1ccc(OC(F)(F)F)cc1)c1ccc(S(=O)(=O)N2CCOCC2)o1 | ? | ? | 16µM* | 17% | -17% | 6%
CC1CC(C)C(=NNC(N)=O)C(C(O)CC2CCC(=O)NC2=O)C1 (configuration not stated) | . | 1.6µM* | 2.3µM* | . | . | 27%
SMILES | RORg inh | DT40 TDP1 CPT | TDP1 cell noCPT | VP16 counter | ELG1 repair inh | ALOX12 inh
COc1c(C(=O)/C=C/c2ccccc2)ccc2c1C=CC(C)(C)O2 | . | . | . | . | . | 15%
NC(=S)N=Nc1ccc(O)cc1 | . | 21µM* | 18µM* | . | . | ?
CCOC(=O)C1=CCN(S(=O)(=O)c2ccccc2F)C1c1ccc(Cl)cc1 (configuration not stated) | . | ? | ? | . | . | -4%
Cc1c(Cl)cccc1N1C(=O)CC(N(O)c2ccccc2)C1=O (configuration not stated) | 17% | -26% | -8% | -18% | 8% | -28%
O=C(NCc1ccccc1Cl)C1CCCN(c2ncnc3onc(-c4ccc(F)cc4)c23)C1 (configuration not stated) | . | ? | 16µM* | . | . | 5%
COc1ccc(Nc2ncnc3c2cnn3-c2cccc(C)c2)cc1OC | -4% | ? | -13% | -4% | 10% | -11%
N#C/C(=C\c1ccc([N+](=O)[O-])cc1)c1ccccn1 | -10% | ? | 23µM* | 6% | ? | -14%
COc1ccccc1N(CC(=O)NC1CCCC1)C(=O)c1oc(C(C)(C)C)cc1C | 13µM* | 23µM* | 15µM* | -2% | ? | 0%
O=C(Nc1nc2n(n1)C(c1ccccc1)C=C(c1ccccc1)N2)c1ccccc1 (configuration not stated) | . | 16µM* | 18µM* | . | . | -25%
COc1cc(NC2=CC(=O)CC(C)(C)C2)cc(OC)c1 | 1% | ? | -7% | 12% | -4% | 18%
O=C1C2C(c3ccccc3)CC=CC2[C@H](c2ccc(C(F)(F)F)cc2)N1Cc1ccccc1 (some centres not stated) | 41% | 18µM* | ? | -28% | ? | -10%
O=[N+]([O-])c1cc(-n2cnnn2)ccc1N1CCC(Cc2ccccc2)CC1 | -15% | 23µM* | 9.2µM* | ? | ? | -22%
COc1ccc2oc3cc(C)[n+]([O-])c(-c4ccc(Br)cc4)c3c2c1 | 21% | ? | 0.0082µM* | -23% | 21µM* | -26%
Cc1c(-c2ccccc2)oc2c(C(=O)OCC(=O)NC3CCCC3)cccc2c1=O | . | . | . | . | . | 5%
CCOC(=O)C1CCN(C(=O)CC(C)S(=O)(=O)c2ccc3c(c2)NC(=O)CO3)CC1 (configuration not stated) | -16% | -4% | 12% | 6% | -10% | 4%
C=CCn1c(SCC(=O)N2CCN(C(=O)OCC)CC2)nc2c([nH]c3ccccc32)c1=O | . | ? | 16µM* | . | . | 2%
CC(=O)N[C@H]1CCN(CCC(=O)Nc2ccc(F)c(Cl)c2)C1 | . | . | . | . | . | 6%
Cc1c(Cl)cccc1-n1c(SCC(=O)NCc2ccccc2)nc2n[nH]c(C)c2c1=N | . | 15µM* | 12µM* | . | . | -12%
COc1ccc(C(=O)NN(C)c2nc(C(F)(F)F)nc3ccccc23)cc1 | 3.2µM* | 0.18µM* | 0.21µM* | ? | ? | -19%
COC(=O)[C@@]12CCCN1[C@H](c1ccc(-c3ccccc3)cc1)[C@H]1C(=O)N(C)C(=O)[C@H]12 | . | ? | ? | . | -11% | 0%

Screens: PubChem BioAssay, National Center for Advancing Translational Sciences (NCATS)
